Drawing on PubChem BioAssay, this text covers z-score and composite z-score for nine compounds.

Activity calls are given as the source filed them. Unless noted, no rule for the calls is given here.

Experiment [1] in a line: resazurin metabolic signal in HepG2 cells – cell-based, resazurin fluorescence, 24 h, PK04 Diversity Set, profiling panel (AID 1172). The conditions noted are these: HepG2 viability, higher = more signal.
Experiment [2] in a line: budding yeast growth changes without added modifier – OD600, strain BY4716, 24 h, basal condition, primary screen (AID 1173). Conditions: S. cerevisiae BY4716 growth, OD600, 24 h; higher = more signal, called active from +8 up or from −8 down.
The nature of experiment [3]: viability profiling in MM1S myeloma cells – cell-based, resazurin fluorescence, basal, 24 h, PK04 Diversity Set, profiling panel (AID 1174).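 Also: MM1S multiple myeloma cell line.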 Conditions: higher = more signal, called active from +8 up or from −8 down. (In general: Alamar Blue is a resazurin reagent that responds to reducing activity.)
Experiment [4] concerns the target Dihydroorotate dehydrogenase (quinone), mitochondrial (Plasmodium falciparum (isolate 3D7)) (UniProt Q08210). As to the kind of experiment: inhibition of P. falciparum DHODH – biochemical, C-terminal His tag, absorbance 600 nm, primary screen (AID 1175).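 Also: recombinant parasite enzyme with a five histidine tag at its C terminus.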 The conditions noted are these: PfDHODH enzyme, DCIP absorbance 600 nm; higher = more signal, called active from +8 up or from −8 down.

Experiment [5] can be described thus: inhibition of PAO1 biofilm formation – strain PAO1, LB-PBS medium, absorbance 600 nm, primary screen (AID 1176). Conditions: P. aeruginosa PAO1 growth/biofilm, A600, 12 h; higher = more signal.
Experiment [6] in a line: growth modulation of vineyard yeast isolate – strain RM11-1a, OD600, basal, 24 h, primary screen (AID 1177).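 Also: cultures grown under basal conditions with no added stressor.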 The conditions noted are these: S. cerevisiae RM11-1a growth, OD600, 24 h; higher = more signal, called active from +8 up or from −8 down.
Experiment [7] is described as follows: growth of efflux-deficient E. coli DRC39 – strain DRC39, OD650, 24 h, E. coli filamentation inducers, primary screen (AID 1178).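 Also: growth measured as culture turbidity by optical density at 650 nm.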 The conditions noted are these: E. coli DRC39 acrAB, higher = more signal, called active from +8 up or from −8 down.
The nature of experiment [8]: growth of efflux-deficient E. coli DRC39 – strain DRC39, OD650, 48 h, E. coli filamentation inducers, primary screen (AID 1179).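 Also: screen aims at cell division blockers that make cells filament.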 The conditions noted are these: E. coli DRC39 delta-acrAB growth, higher = more signal, called active from +8 up or from −8 down.
Experiment [9] can be described thus: viability profiling in RPMI8226 myeloma cells – cell-based, resazurin fluorescence, basal, 24 h, PK04 Diversity Set, profiling panel (AID 1180).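 Also: RPMI8826 multiple myeloma cell line at 5000 cells per well.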 The conditions noted are these: higher = more signal.
For experiment [10], the target named is E3 ubiquitin-protein ligase XIAP (Homo sapiens) (UniProt P98170). Description: small molecules binding XIAP protein – biophysical, small-molecule microarray, fluorescence 635 nm, primary screen (AID 1181).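 Also: score merges 667 nm emission and signal to noise over triplicate slides.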 The conditions noted are these: higher = more signal.
E3 ubiquitin-protein ligase XIAP (Homo sapiens), sequence (P98170 whole entry, looked up, the tested form may be a part): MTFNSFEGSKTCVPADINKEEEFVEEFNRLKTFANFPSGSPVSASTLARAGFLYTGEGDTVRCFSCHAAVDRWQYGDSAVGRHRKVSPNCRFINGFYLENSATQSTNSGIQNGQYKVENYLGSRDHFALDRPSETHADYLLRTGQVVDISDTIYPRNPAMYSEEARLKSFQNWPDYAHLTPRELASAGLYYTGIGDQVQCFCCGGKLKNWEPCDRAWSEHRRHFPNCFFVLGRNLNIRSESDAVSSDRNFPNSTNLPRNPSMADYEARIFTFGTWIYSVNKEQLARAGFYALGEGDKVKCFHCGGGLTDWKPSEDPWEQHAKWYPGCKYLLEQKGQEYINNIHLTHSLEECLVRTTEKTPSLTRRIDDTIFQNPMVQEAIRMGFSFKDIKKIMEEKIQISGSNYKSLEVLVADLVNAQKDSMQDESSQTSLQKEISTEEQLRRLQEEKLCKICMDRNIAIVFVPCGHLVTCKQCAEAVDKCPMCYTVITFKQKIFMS
Experiment [11] relates to XIP peptide (Xip251-270) binding. Description: XIP fragment 251-270 binding compounds – biochemical, small-molecule microarray, fluorescence 635/667 nm, 0.1 µg/mL protein, primary screen (AID 1182). The conditions noted are these: fluorescent protein binding, 635 nm, higher = more signal, called active from +8 up or from −8 down.
The subject of a further experiment is XIP peptide (Xip251-270). Description: compounds binding XIP fragment 251-270 – biochemical, small-molecule microarray, fluorescence 635/667 nm, 0.5 µg/mL protein, primary screen (AID 1183). Conditions: fluorescence 635 nm, higher = more signal.
The nature of experiment [12]: blood-stage malaria parasite viability loss – strain 3D7, DAPI fluorescence, 100 nL, primary screen (AID 1184).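 Also: parasites grown inside human red blood cells in medium with human serum.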 Conditions: P. falciparum 3D7 growth, 3 d, higher = more signal.
Experiment [13] deals with Homeobox protein Hox-A13 (Mus musculus) (UniProt Q62424). Description: disruptors of Hoxa13 oligonucleotide interaction – biochemical, fluorescence polarization, labeled oligonucleotide, primary screen (AID 1185). Conditions: Hoxa13:DNA binding, 15 min, higher = more signal, called active from +8 up or from −8 down.
Homeobox protein Hox-A13 (Mus musculus), sequence (Q62424 whole entry, looked up): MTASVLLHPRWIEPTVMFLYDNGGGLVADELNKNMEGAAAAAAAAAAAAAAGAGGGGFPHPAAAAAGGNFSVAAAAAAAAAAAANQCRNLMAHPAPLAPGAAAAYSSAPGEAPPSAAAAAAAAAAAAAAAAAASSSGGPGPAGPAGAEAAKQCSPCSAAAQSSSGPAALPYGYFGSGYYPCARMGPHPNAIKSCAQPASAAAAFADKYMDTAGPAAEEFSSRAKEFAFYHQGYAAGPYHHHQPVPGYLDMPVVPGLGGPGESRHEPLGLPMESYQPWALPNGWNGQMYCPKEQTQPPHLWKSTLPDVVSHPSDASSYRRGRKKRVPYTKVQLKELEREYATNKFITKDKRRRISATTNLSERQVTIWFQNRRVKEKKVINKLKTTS
Experiment [14] is described as follows: blockers of DNA damage checkpoint Chk1 activation – imaging, HeLa, hydroxyurea, phospho-Chk1 antibody, percent positive cells, primary screen (AID 1186). The conditions noted are these: hydroxyurea-induced phospho-Chk1 immunofluorescence imaging, higher = more signal.
Experiment [15] can be described thus: blockers of DNA damage checkpoint Chk1 activation – imaging, HeLa, hydroxyurea, phospho-Chk1 nuclear intensity, primary screen (AID 1187). The conditions noted are these: hydroxyurea-induced phospho-Chk1 immunofluorescence imaging, higher = more signal.

Dihydroorotate dehydrogenase (quinone), mitochondrial (Plasmodium falciparum (isolate 3D7)), sequence (Q08210 whole entry, looked up): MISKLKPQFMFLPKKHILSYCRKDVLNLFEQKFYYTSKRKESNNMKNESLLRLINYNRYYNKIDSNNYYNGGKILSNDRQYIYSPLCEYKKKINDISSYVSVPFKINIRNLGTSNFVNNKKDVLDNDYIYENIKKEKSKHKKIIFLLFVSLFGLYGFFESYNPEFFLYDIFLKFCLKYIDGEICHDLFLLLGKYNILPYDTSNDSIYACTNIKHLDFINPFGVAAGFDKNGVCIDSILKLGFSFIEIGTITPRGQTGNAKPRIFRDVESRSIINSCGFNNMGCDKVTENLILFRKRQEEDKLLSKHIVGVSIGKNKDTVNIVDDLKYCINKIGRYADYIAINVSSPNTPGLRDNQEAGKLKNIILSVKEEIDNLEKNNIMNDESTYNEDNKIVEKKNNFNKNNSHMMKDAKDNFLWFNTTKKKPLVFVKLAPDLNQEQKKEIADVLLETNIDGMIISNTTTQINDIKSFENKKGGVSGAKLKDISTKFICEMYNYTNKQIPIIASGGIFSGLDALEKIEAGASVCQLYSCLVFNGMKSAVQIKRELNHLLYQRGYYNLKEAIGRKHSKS

Take `C[C@@H](OCc1ccccc1)C1NC(=O)[C@@]23C(=O)N[C@@H](Cc4ccccc4)C2[C@H](C)[C@@]2(C)O[C@H]2C3/C=C/C/C=C\CNC(=O)CNC1=O` (some centres undefined): the z-score was -0.816 in [1]; -0.303 (inactive) in [2]; -0.555 (inactive) in experiment [3]; 0.662 (inactive) in experiment [5]; -0.509 (inactive) in experiment [6]; 0.0899 (inactive) in [7]. Moreover, the z-score is -0.754 (inactive) in experiment [8]; -0.724 in experiment [9]; -0.748 in experiment [12]; -7.11 (inactive) in experiment [13]; 0.631 (inactive) in experiment [14]; 0.734 (inactive) in experiment [15]. Besides, the composite z-score in experiment [4] was -0.402 (inactive); in experiment [10] it was -0.0351; in experiment [11], -0.153 (inactive); with XIP peptide (Xip251-270) it was -0.796.
Consider `COc1ccccc1CN1C(=O)c2ccccc2[C@](Cc2ccccc2I)(C(=O)NC(C)C)[C@@H]1c1ccc(CO)cc1`, for which the z-score in [1] was 0.985; in experiment [2] it was -0.601 (inactive); in experiment [3], -0.577 (inactive); in experiment [5], -0.379 (inactive); in experiment [6] it was 0.862 (inactive); in experiment [7] it was 1.05 (inactive). Also, the z-score in experiment [8] was 1.01 (inactive); in experiment [9], -0.305; in [12], -1.95; in experiment [13] it was -3.59 (inactive); in [14], -0.316 (inactive); in [15], -0.471 (inactive). Moreover, the composite z-score in [4] is -2.47 (inactive); in experiment [10], -0.253; in experiment [11] it was 0.265 (inactive); with XIP peptide (Xip251-270), 0.585.
Consider `COCCCNC(=O)[C@@]1(Sc2ccc(C)cc2)CC(=O)N(Cc2cc(C(F)(F)F)cc(C(F)(F)F)c2)[C@@H]1c1ccc(CO)cc1`, for which the z-score in experiment [1] was -0.092; in experiment [2], -0.138 (inactive); in [3], -0.538 (inactive); in [5] it was 0.158 (inactive); in [6] it was -0.219 (inactive); in experiment [7] it was 0.0881 (inactive). For the same compound, the z-score in [8] was 0.231 (inactive); in experiment [9] it was -0.368; in [12] it was -0.0611; in experiment [13], -0.737 (inactive); in [14], 0.155 (inactive); in experiment [15], 0.0411 (inactive). Besides, the composite z-score in [4] is -0.669 (inactive); in [10] it was -0.0571; in experiment [11] it was 0.451 (inactive); in the experiment on XIP peptide (Xip251-270), 0.634.
As for `C=CCC(OC(C)=O)[C@@H]1[C@@H](N(Cc2cc3ccccc3o2)C(=O)Cc2ccc(F)cc2)c2cc(OCCCO)ccc2N1C(=O)c1ccc2ccccc2n1` (some centres undefined), the z-score was 0.182 in [1]; -0.44 (inactive) in experiment [2]; 0.74 (inactive) in [3]; 0.243 (inactive) in experiment [5]; -0.176 (inactive) in experiment [6]; 0.106 (inactive) in [7]. For the same compound, the z-score in experiment [8] is 0.155 (inactive); in [9], 0.708; in experiment [12], 0.774; in experiment [13] it was -1.55 (inactive); in [14], 0.702 (inactive); in [15], 0.636 (inactive). Further, the composite z-score in experiment [4] is -0.235 (inactive); in [10], -0.217; in [11] it was -0.173 (inactive); in the experiment with XIP peptide (Xip251-270), -0.442.
As for `CCOC(=O)C1=CC[C@@H](c2ccc([N+](=O)[O-])cc2)N(S(=O)(=O)c2ccc(C)cc2)[C@H]1c1ccccc1`, the z-score in [1] was 0.468; in experiment [2] it was 2.52 (inactive); in experiment [3], 0.541 (inactive); in experiment [5], 0.229 (inactive); in experiment [6] it was 0.901 (inactive); in experiment [7], -0.72 (inactive). Also, the z-score was -0.445 (inactive) in [8]; 0.546 in experiment [9]; -1.41 in experiment [12]; 2.35 (inactive) in experiment [13]; -0.137 (inactive) in experiment [14]; -0.3 (inactive) in experiment [15]. The composite z-score was 0.914 (inactive) in experiment [4], -0.124 in [10], 0.353 (inactive) in [11] and 0.552 in the experiment with XIP peptide (Xip251-270).
With `CC(C)(C)OC(=O)CC[C@@]1(C(=O)O)N=C(c2ccc(OCCCO)cc2)O[C@@H]1c1ccccc1`, the z-score in experiment [1] was 0.0648; in experiment [2], 0.313 (inactive); in [3] it was 0.0375 (inactive); in experiment [5] it was -0.043 (inactive); in experiment [6], 1.4 (inactive); in [7], 0.0847 (inactive). Also, the z-score was -0.202 (inactive) in experiment [8]; 0.56 in experiment [9]; 0.274 in [12]; -2.94 (inactive) in experiment [13]; -0.0016 (inactive) in experiment [14]; 0.18 (inactive) in [15]. Also, the composite z-score in experiment [4] was 0.904 (inactive); in experiment [10], -0.0918; in [11], 0.0877 (inactive); in the experiment on XIP peptide (Xip251-270), 0.84.
Regarding `Cc1ccc(S[C@]2(C(=O)NCC(C)C)CC(=O)N(Cc3ccccc3Cl)[C@@H]2c2ccc(CO)cc2I)cc1`, the z-score in [1] was 0.0825; in experiment [2], -1.61 (inactive); in [3], -1.68 (inactive); in [5] it was 0.82 (inactive); in experiment [6], -1.33 (inactive); in experiment [7], -0.0158 (inactive). Moreover, the z-score in experiment [8] is 0.0686 (inactive); in experiment [9], -2.44; in [12] it was -0.548; in [13], -2.97 (inactive); in [14], -0.346 (inactive); in experiment [15] it was -0.237 (inactive). The composite z-score was -0.0436 (inactive) in experiment [4], -0.152 in experiment [10], 2.28 (inactive) in experiment [11] and 0.157 in the experiment with XIP peptide (Xip251-270).
As to `CO[C@H]1O[C@H](CO)[C@@H](OC(=O)Nc2ccccc2-c2ccccc2)[C@H](OC(=O)Nc2ccc3c(c2)OCO3)[C@@H]1OC(=O)Nc1ccc2c(c1)OCO2`, the z-score in experiment [1] is -1.18; in experiment [2], 1.03 (inactive); in experiment [3], -1.38 (inactive); in experiment [5] it was 1.86 (inactive); in [6], 2.9 (inactive); in experiment [7], 0.999 (inactive). The z-score was -0.124 (inactive) in [8]; -1.12 in [9]; -2.17 in experiment [12]; -3.65 (inactive) in [13]; -0.0753 (inactive) in [14]; 0.24 (inactive) in experiment [15]. Also, the composite z-score in experiment [4] is -0.289 (inactive); in experiment [10] it was 0.227; in experiment [11] it was 0.882 (inactive); with XIP peptide (Xip251-270), 0.801.
Take `COC(=O)c1c(CC[C@@H](CO)NC(=O)N[C@H](Cn2cc(-c3ccccc3C)nn2)C(C)C)oc(C(C)=O)c1C(=O)OC`: the z-score in experiment [1] is -0.329; in [2], -0.723 (inactive); in experiment [3] it was 0.173 (inactive); in [5], 0.574 (inactive); in [6], -0.489 (inactive); in experiment [7] it was 0.173 (inactive). Moreover, the z-score in [8] is -0.488 (inactive); in experiment [9] it was -0.371; in experiment [12], -1.85; in experiment [13], -0.127 (inactive); in experiment [14], 1.16 (inactive); in experiment [15] it was 0.823 (inactive). The composite z-score is -3.09 (inactive) in experiment [4], 0.211 in [10], -0.0077 (inactive) in experiment [11] and -0.0163 in the experiment on XIP peptide (Xip251-270).
